The list is not random: actives were taken first. Their share in the collection is about 21%.
AMA1 RON2 block: inhibitors of Plasmodium falciparum AMA1-RON2 interaction | AID 720542 | 360,000 compounds, 0.2% hits | AlphaScreen AMA1-biotinylated RON2 peptide binding | Potency, µM (titrated, usually from 58.2 µM), for inactives: at the highest dose activity change, negative = inhibition, usual class: inhibitors;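 note: potency is the fitted concentration of half-maximal effect; 0% = vehicle wells and -100% = peptide control; nearly all actives have a fitted effect of over 45% in size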
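AMA1 (3D7) with his tag at 25 nM final met compounds first, then biotinylated RON2 peptide at 25 nM; detection used donor plus acceptor beads, 10 µg/mL apiece, read by AlphaScreen after 30 min at room temperature.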
Shiga inhibitor: inhibitors of Shiga toxin in Vero cells; Vero cells, Shiga toxin protein synthesis inhibition reporter; 290,000 compounds, 9.2% hits; inhibition, % at 38.7 µM; in the data active = inhibition mostly above about 28%, no sharp cut-off; inactive = mostly below about 43%; note: 0% is about no effect
HCV inh: inhibitors of hepatitis C virus infection | Huh7.5.1 HCVcc-Cre infection, luciferase reporter, 44 h | Potency, µM (top dose mostly 41.8 µM), inactives show at the highest dose activity change, negative = inhibition, hits mostly inhibitors | 340,000 compounds, 3.4% hits | AID 651820; note: potency is the fitted concentration of half-maximal effect; % is set by controls: 0 for no effect and ±100 for the full control effect
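Cells seeded at 1,000/well and cultured 4 h, then compounds added followed by HCVcc-Cre virus (~0.5 moi). After 44 h further culture, luciferase substrate was added, plates held 15 min at room temperature, and luminescence read for 15 sec.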
Pf growth 96h: P. falciparum growth inhibition at 96 hours | P. falciparum luciferase reporter growth, 96 h | AID 504834 | Potency, µM (highest dose often 28.7 µM), inactives show at the top dose activity change, negative = inhibition, most hits filed as inhibitors | 320,000 compounds, 6.9% hits; note: potency is the fitted concentration of half-maximal effect; % is set by controls: 0 for no effect and ±100 for the full control effect
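Readout is luminescence from an integrated firefly luciferase in P. falciparum. Red cells, 2% hematocrit and 0.05% parasitemia final, were cultured with compound through two parasite generations (96 hours) at 37 C, 5% CO2.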
Pf growth 48h: P. falciparum growth inhibition at 48 hours (one generation); P. falciparum luciferase growth in erythrocytes, 48 h; Potency, µM (titrated, usually from 28.7 µM), without a hit: at the highest dose activity change, negative = inhibition, actives largely listed as inhibitors; AID 504832; 310,000 compounds, 5.9% hits; note: potency is the fitted concentration of half-maximal effect; % is set by controls: 0 for no effect and ±100 for the full control effect
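Compounds are pin-transferred into medium, infected erythrocytes (2% hematocrit, 0.1% parasitemia final) are added, and plates sit one parasite generation at 37 C in 5% CO2. Detection reagent is then added and luminescence measured.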
CHX counter: counter-screen for Shiga toxin inhibitors: cycloheximide protein synthesis inhibition | cell reporter, cycloheximide protein synthesis inhibition counterscreen | max response, % | 300,000 compounds, 12% hits | AID 2314; in the data active = max response mostly above about 13%, no sharp cut-off; inactive = mostly below about 14%; note: read at 38.3 µM for the half of the compounds with a filed dose; 0% is about no effect
* hit, by the source's call; u = inconclusive; x = not tested or not shown; [ ] = dose if it differs, or a comment. Unless noted, calls come from the whole dose curve; as a rule, active = well fitted curve in the direction sought with a large enough effect; inconclusive = small, poorly fitted or top-dose-only effect, or another doubt; inactive = no such curve, though single readings can be large; an effect the other way counts as inactive or inconclusive.

SMILES | AMA1 RON2 block | Shiga inhibitor | HCV inh | Pf growth 96h | Pf growth 48h | CHX counter
CC(=O)Nc1ccc(C2=NN(c3ccccc3)C(c3cccs3)C2)cc1 (stereo not drawn) | -3.8% | 87.9* | -21.0% | u | u | 70.3*
COc1ccc2c(c1OC)C(=O)N(c1nccs1)C2 | 0.1% | 66.5 | 10.2% | 91.4% | 98.1% | 33.7*
COc1ccc(OC)c(NC(=O)CSc2nnc(-c3ccco3)n2-c2ccc(C(=O)O)cc2)c1 | 13.3% | -3.0 | -2.8% | 0.415µM* | 4.65µM* | 8.0
O=C(Nc1ccc(Br)cc1)c1cc(-c2ccncc2)nc2ccccc12 | -6.6% | x | u | x | x | x
Cc1cc(C)c(-c2c(O)c3cccnc3n(C)c2=O)c(C)c1 | 3.1% | x | 20.3% | x | x | x
Cc1ccc(N/C=C/C(=O)c2ccc(C)cc2)cc1 | -0.2% | 123.9* | -7.4% | 115.4% | x | 64.8*
COC(=O)c1ccc(C(=O)Nc2ccc3nc(-c4ccncc4)[nH]c3c2)cc1 | -3.2% | -2.3 | -6.1% | -6.6% | -10.0%[0.00184 µM] | 2.0
Cc1nc(-c2cccs2)sc1C(=O)O | -6.2% | 14.3 | 15.5% | -7.1% | 133.2% | 7.0
CCc1nc2ccc(C(=O)N3CCN(C(=O)c4ccco4)CC3)cn2c1N(CCC(C)C)CCN(C)C | 17.5% | x | x | x | x | x
C=CCn1c(CCCOc2ccc(Cl)cc2Cl)n[nH]c1=S | 33.4% | 53.9* | -3.5% | u | 0.8% | 19.3*
Cc1ccc(N(CC(=O)NCc2ccccn2)S(=O)(=O)c2ccccc2)cc1C | -1.5% | -9.1 | 8.8% | 14.1% | -11.9% | -4.5
COc1ccc(C(C(=O)NC2CCCC2)N(C(=O)c2ccoc2C)c2ccc(C)cc2)cc1 (stereo not drawn) | -11.3% | -5.1 | -12.2% | u | 10.4µM* | -1.6
CCN(Cc1nc(-c2ccc(OC)c(OC)c2)no1)C(=O)c1ccc2c(c1)OCO2 | -0.2% | -9.1 | -18.8% | u | 10.3% | -2.0
COc1ccccc1/C=N/N1C(=O)c2cccc3cccc(c23)C1=O | 5.6% | -15.9 | 28.3% | -1.4% | -5.1%[5.75 µM] | -3.8
COc1ccc(C)cc1NC(=O)NNC(=O)C(C)Oc1ccc([N+](=O)[O-])cc1 (stereo not drawn) | 112.7% | -11.3 | u | 37.3% | 10.3% | -2.2
O=C(Nc1ccccc1N1CCOCC1)c1ccc(Cl)c(S(=O)(=O)NCc2ccco2)c1 | -9.5% | 73.9 | u | u | u | 28.4*
Cc1cc(Nc2ncc(Cl)cc2Cl)n[nH]1 | 40.8% | 74.2 | -23.1% | x | 27.6% | 14.7*
C=CCOn1c(=O)c(-c2ccc(OC)cc2)[n+]([O-])c2ccccc21 | -2.7% | 51.9 | 2.9% | 17.9% | -7.3% | 14.0*
COc1ccc(Cl)cc1-c1cc(C(=O)Nc2ccc(C(C)(C)C)cc2)[nH]n1 | -1.9% | x | x | x | x | x
CCN(CC)C(=O)CN1CCN(c2ncccn2)CC1 | -5.0% | -5.9 | -5.1% | -3.8% | 37.3% | 14.0
CCc1cc2c(=O)n(C(C)C(=O)OC3CCCCC3)cnc2s1 (stereo not drawn) | -4.2% | 37.4* | -7.5% | -5.4% | 100.8% | 41.4*
COc1ccc(OCc2cc(C(=O)NC3Cc4ccccc4C3)no2)c(Cl)c1 | 9.1% | 12.6 | u | 0.6% | 15.4% | -4.1
C/C(=N\NC(=O)c1ccc(Cl)cc1)c1ccc2[nH]ccc2c1 | 79.3% | 56.8 | 18.0% | u | 16.2% | 24.4*
Cc1ccc(Cn2c(=N)c(C(=O)NCC3CCCO3)cc3c(=O)n4cccc(C)c4nc32)cc1 (stereo not drawn) | -10.7% | -4.2 | 11.2µM* | u | u | -8.5
CNc1ncnc2c1ncn2[C@H]1CN(Cc2ccc(F)cc2)C[C@@H](CO)O1 | -1.6% | x | x | x | x | x
SMILES | AMA1 RON2 block | Shiga inhibitor | HCV inh | Pf growth 96h | Pf growth 48h | CHX counter
CC(NC(=S)Nc1cccc(C(F)(F)F)c1)C(C)(C)C (stereo not drawn) | 20.0% | -17.1 | u | 13.1µM* | u | -1.6
Cc1cc(-n2c(C)cc(C(=O)CN3C(=O)C(=O)N(C)C3=O)c2C)no1 | 9.7% | x | 8.8% | x | x | x
O=C(NC1CCCC1)c1cc(-c2ccccc2Cl)on1 | 3.7% | 107.0* | u | 25.1% | 146.6% | 43.5*
NC(=O)c1ccsc1NC(=O)c1ccc2c(c1)CCCC2 | -0.6% | 59.2* | u | 104.9% | 146.1% | 51.3*
COc1ccc(N2C(=NC(=O)C(C)Oc3ccccc3)SC3CS(=O)(=O)CC32)cc1 (stereo not drawn) | -4.4% | -1.4 | 19.6% | -26.7% | 5.5% | -1.5
O=C(NCCCCc1ccccc1)c1cccc(Br)c1 | 2.3% | 67.8 | -27.7% | -0.1% | 13.9% | 15.2*
S=c1[nH]nc(-c2ccc3ccccc3n2)n1-c1cc(Cl)cc(Cl)c1 | 42.1% | -7.1 | u | 4.15µM* | 12.1% | -0.9
COc1ccc(CCN(C)C2CC(=O)N(c3ccccc3)C2=O)cc1OC (stereo not drawn) | -5.3% | -10.9 | 5.4% | 1.6% | u | -1.6
COc1cccc(C(=O)NCCOc2cc(C)cc(C)c2)c1 | 0.4% | 8.1 | 2.2% | u | 12.3% | 4.1
COc1cccc2cc(C(=O)NCCN3CCOCC3)oc12 | -17.0% | -18.0 | 3.6% | -7.9% | -5.6% | -3.5
Cc1ccc(N=C2NC(=O)c3cc([N+](=O)[O-])ccc32)cc1 | -6.5% | 25.9 | 2.4% | 4.15µM* | -4.7% | 5.2
O=C(NC12CC3CC(CC(C3)C1)C2)c1cccnc1Cl | 1.3% | -1.4 | 3.6% | 11.7µM* | 4.0% | -1.9
Cc1ccc(OCC(=O)Nc2ccccc2[N+](=O)[O-])c(Br)c1 | u | 121.6* | 1.2% | -9.0% | 126.3% | 42.0*
C/C(=N\NC(=O)Cc1ccccc1)c1cccs1 | -1.2% | -1.2 | -10.0% | 68.5% | 30.9% | 9.2
COC(=O)C1(C)NC(c2ccc(F)cc2)C2C(=O)N(c3ccc(C)cc3)C(=O)C21 (stereo not drawn) | -0.1% | 16.0 | 8.8% | 2.33µM* | -0.6% | -0.9
O=c1c2ccc([N+](=O)[O-])c3cccc(c32)c2nc3ccccc3n12 | x | 13.3 | x | 17.2% | 1.7% | -1.3
O=C([C@H]1O[C@@H](n2ccc(=O)[nH]c2=O)[C@H](O)[C@@H]1O)N1CCSC1 | 5.4% | x | x | x | x | x
Cc1cc(OCC(=O)NC2CCCCC2)ccc1Cl | -2.1% | 66.5* | 1.5% | 4.7% | 23.1% | 29.6*
Cc1ccc(NC(=O)c2ccccc2F)cc1S(=O)(=O)N1CCCCCC1 | -0.4% | -5.6 | u | u | -12.0% | 9.5
O=C(NC1CCCCCCC1)c1cnccn1 | 6.3% | 26.3 | 19.6% | -9.0% | x | 8.3
O=C(CSc1cn(CCNC(=O)c2ccccc2)c2ccccc12)NCC1CCCO1 (stereo not drawn) | -14.4% | 9.7 | u | u | -5.8% | 9.2
Cn1cccc1/C=N/NC(=O)c1cccs1 | -4.2% | 74.4* | -5.6% | 40.1% | 80.1% | 42.2*
